Measured values: PubChem BioAssay (NCI)
Compounds without any hit were thinned out: in the full panel of roughly 79,000, 15% have a hit. The source made the active and inactive calls. No stated cut-off is given here; in the data, active means growth inhibition above about 70%; inactive means the rest.

Experiments:
[1] = NCI Yeast Anticancer Drug Screen. Data for the mec2-1 strain (AID 157); details: S. cerevisiae mec2-1 strain, stronger effect = higher value
Outline: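 Each compound was tested on mec2-1 yeast, a strain altered in DNA damage repair or cell cycle control. Growth inhibition is reported relative to vehicle.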

[2] = NCI Yeast Anticancer Drug Screen. Data for the rad14 strain (AID 159);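 further: 0% = growth of vehicle-treated control cultures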; details: S. cerevisiae rad14 strain growth inhibition, stronger effect = higher value
Outline: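 DNA repair-defective yeast, compound-exposed; % growth inhibition derived by comparison with vehicle-treated controls.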

[3] = NCI Yeast Anticancer Drug Screen. Data for the sgs1 mgt1 strain (AID 161);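 further: 0% = growth of cultures given vehicle only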; details: S. cerevisiae sgs1 mgt1 strain, stronger effect = higher value
Outline: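 Test agents were incubated with a DNA-repair-mutant yeast strain. Growth was then read and compared against vehicle-treated controls.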

[4] = NCI Yeast Anticancer Drug Screen. Data for the CLN2oe strain (AID 163);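 further: 0% = growth of vehicle-only control cultures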; details: S. cerevisiae CLN2oe strain, stronger effect = higher value
Outline: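 First, the altered yeast strain was treated with each compound; second, its growth was measured; finally, inhibition was derived by comparison with vehicle controls.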

[5] = NCI Yeast Anticancer Drug Screen. Data for the cln2 rad14 strain (AID 165);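 further: 0% = growth equal to vehicle treated cultures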; details: S. cerevisiae cln2 rad14 strain, stronger effect = higher value
Outline: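 Test compounds were added to cln2 rad14 yeast cultures; inhibition of growth was then determined by comparison with vehicle treatment.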

[6] = NCI Yeast Anticancer Drug Screen. Data for the bub3 strain (AID 167); details: S. cerevisiae bub3 mutant strain, stronger effect = higher value
Outline: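 In this screen, a yeast mutant lacking normal mitotic checkpoint function is challenged with compound. Relative growth versus vehicle gives the inhibition value.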

[7] = NCI Yeast Anticancer Drug Screen. Data for the wt2 strain (AID 169);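 further: 0% = growth of vehicle-treated yeast cultures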; details: S. cerevisiae wt2 strain growth inhibition, stronger effect = higher value
Outline: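 The panel's yeast strains carry defined changes in DNA repair or cell cycle genes. Each strain is grown with compound, and growth loss is scored relative to vehicle.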

[8] = NCI Yeast Anticancer Drug Screen. Data for the mlh1 strain (AID 171);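 further: 0% = growth of vehicle-treated control cultures of the same strain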; details: S. cerevisiae mlh1 strain growth inhibition, stronger effect = higher value
Outline: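 Inhibition values reflect reduced yeast growth in the presence of compound, referenced to vehicle controls, using a strain chosen for its alteration in DNA repair or cell cycle control.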

[9] = NCI Yeast Anticancer Drug Screen. Data for the sgs1 strain (AID 173);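 further: 0% = growth of vehicle-only control cultures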; details: S. cerevisiae sgs1 mutant, stronger effect = higher value
Outline: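 Vehicle-treated cultures served as reference for growth inhibition of a yeast strain altered in DNA damage repair or cell cycle control after compound exposure.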

[10] = NCI Yeast Anticancer Drug Screen. Data for the mlh1 rad18 strain (AID 175); details: S. cerevisiae mlh1 rad18 strain growth inhibition, stronger effect = higher value
Outline: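 Inhibition values reflect reduced growth of mutant yeast versus vehicle-treated controls following compound exposure; the mutations affect DNA damage repair.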

[11] = NCI Yeast Anticancer Drug Screen. Data for the rad18 strain (AID 177); details: S. cerevisiae rad18 mutant growth inhibition, stronger effect = higher value
Outline: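 Steps: expose repair-mutant yeast to compound; measure growth; express as inhibition relative to vehicle control.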

[12] = NCI Yeast Anticancer Drug Screen. Data for the rad52 strain (AID 147);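 further: 0% = growth of vehicle-treated control cultures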; details: S. cerevisiae rad52 mutant growth inhibition, stronger effect = higher value
Outline: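 Inhibition of yeast growth, referenced to vehicle controls, was the measured output for a strain with defective DNA damage repair.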

[13] = NCI Yeast Anticancer Drug Screen. Data for the wt1 strain (AID 149);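 further: 0% = growth of vehicle-treated wt1 cultures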; details: S. cerevisiae wt1 strain (SPY 50644) growth inhibition, stronger effect = higher value
Outline: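 wt1 strain grown with compound or vehicle; inhibition taken from the growth difference.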

[14] = NCI Yeast Anticancer Drug Screen. Data for the rad50EPP+ strain (AID 151);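 further: 0% = growth of vehicle-treated control cultures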; details: S. cerevisiae rad50 mutant strain, stronger effect = higher value
Outline: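 Genetically defined yeast (rad50EPP+, DNA damage repair alteration) is grown with compound, and inhibition of growth is expressed relative to vehicle-treated controls.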

[15] = NCI Yeast Anticancer Drug Screen. Data for the mgt1 strain (AID 153); details: S. cerevisiae mgt1 mutant growth inhibition, stronger effect = higher value
Outline: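 In the mgt1 strain, test compounds were added and growth inhibition was determined relative to vehicle-treated controls.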

[16] = NCI Yeast Anticancer Drug Screen. Data for the rad50 strain (AID 155);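 further: 0% = growth of vehicle-only cultures of the same strain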; details: S. cerevisiae rad50 strain growth inhibition, stronger effect = higher value
Outline: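 DNA repair mutant yeast, compound exposure, growth read-out; inhibition is taken relative to vehicle.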

[17] = at 5.0 µM (retest, dose inferred, filed as 0.5)
[18] = at 50.0 µM (retest, dose inferred, filed as 5.0)

Measured: growth inhibition

COc1ccc(NC(=O)CC2SC(=Nc3ccccc3C)NC2=O)c([N+](=O)[O-])c1 (centres undefined)
inactive: [1]; [17] -17% | [1]; at 11.0 µM 4% | [1]; at 33.0 µM 15% | [1]; [18] 66% | [2]; at 1.2 µM -2% | [2]; at 3.7 µM -2% | [2]; at 11.0 µM 1% | [2]; at 33.0 µM 10% | [3]; [17] 2% | [4]; at 1.2 µM 0% | [4]; at 3.7 µM -4% | [4]; at 11.0 µM 0% | [4]; at 33.0 µM -6% | [4]; at 100.0 µM 16% | [5]; [17] -2% | [5]; [18] 22% | [5]; at 50.0 µM 32.2% | [6]; at 1.2 µM 2% | [6]; at 3.7 µM -1% | [6]; [17] -8% | [6]; at 11.0 µM -5% | [6]; at 33.0 µM 6% | [6]; at 50.0 µM 34.7% | [7]; at 1.2 µM -1% | [7]; at 3.7 µM 7% | [7]; at 11.0 µM 1% | [7]; at 33.0 µM 11% | [8]; at 1.2 µM 0% | [8]; at 3.7 µM -1% | [8]; at 11.0 µM 0% | [8]; at 33.0 µM 11% | [9]; at 1.2 µM -2% | [9]; at 3.7 µM 1% | [9]; at 11.0 µM 9% | [9]; at 33.0 µM 37% | [10]; [17] -1% | [10]; [18] 53% | [11]; at 1.2 µM -1% | [11]; at 3.7 µM 4% | [11]; at 11.0 µM 6% | [11]; at 33.0 µM 41%
active: [1]; at 50.0 µM 72.2% | [1]; at 100.0 µM 97% | [2]; at 100.0 µM 97% | [3]; [18] 74% | [3]; at 50.0 µM 72.9% | [6]; [18] 71% | [6]; at 100.0 µM 97% | [7]; at 100.0 µM 92% | [8]; at 100.0 µM 99% | [9]; at 100.0 µM 99% | [10]; at 50.0 µM 74% | [11]; at 100.0 µM 98%

COc1ccc(C(=O)c2ccccc2C(=O)c2ccccc2OC)cc1
inactive: [12]; at 1.2 µM -1% | [12]; at 3.7 µM -2% | [12]; at 11.0 µM 1% | [12]; at 33.0 µM 6% | [12]; at 100.0 µM 14% | [13]; at 1.2 µM -2% | [13]; at 3.7 µM 1% | [13]; at 11.0 µM -6% | [13]; at 33.0 µM -7% | [13]; at 100.0 µM -4% | [14]; at 1.2 µM 5% | [14]; at 3.7 µM 9% | [14]; at 11.0 µM 11% | [14]; at 33.0 µM 15% | [14]; at 100.0 µM 13% | [15]; at 1.2 µM -1% | [15]; at 3.7 µM -1% | [15]; at 11.0 µM -2% | [15]; at 33.0 µM -1% | [15]; at 100.0 µM 7% | [16]; at 1.2 µM -1% | [16]; at 3.7 µM 1% | [16]; [17] 7% | [16]; at 11.0 µM -1% | [16]; at 33.0 µM 4% | [16]; [18] 46% | [16]; at 50.0 µM 12.8% | [16]; at 100.0 µM 10% | [1]; at 1.2 µM -2% | [1]; at 3.7 µM 1% | [1]; [17] -10% | [1]; at 11.0 µM 1% | [1]; at 33.0 µM 7% | [1]; [18] 16% | [1]; at 50.0 µM 10.1% | [1]; at 100.0 µM 11% | [2]; at 1.2 µM -3% | [2]; at 3.7 µM -5% | [2]; at 11.0 µM -5% | [2]; at 33.0 µM -1% | [2]; at 100.0 µM 8% | [3]; [17] 17% | [3]; [18] 55% | [3]; at 50.0 µM 15.4% | [4]; at 1.2 µM 2% | [4]; at 3.7 µM -15% | [4]; at 11.0 µM 0% | [4]; at 33.0 µM 7% | [4]; at 100.0 µM 24% | [5]; [17] 9% | [5]; [18] 35% | [5]; at 50.0 µM 13.7% | [6]; at 1.2 µM -1% | [6]; at 3.7 µM 3% | [6]; [17] 16% | [6]; at 11.0 µM 7% | [6]; at 33.0 µM 27% | [6]; at 50.0 µM 39.5% | [6]; at 100.0 µM 43% | [7]; at 1.2 µM -1% | [7]; at 3.7 µM -2% | [7]; at 11.0 µM -5% | [7]; at 33.0 µM -2% | [7]; at 100.0 µM 1% | [9]; at 1.2 µM -1% | [9]; at 3.7 µM -2% | [9]; at 11.0 µM 0% | [9]; at 33.0 µM 9% | [9]; at 100.0 µM 15% | [10]; [17] 30% | [10]; [18] 68% | [10]; at 50.0 µM 20.7% | [11]; at 1.2 µM -1% | [11]; at 3.7 µM -5% | [11]; at 11.0 µM -4% | [11]; at 33.0 µM 3% | [11]; at 100.0 µM 12%
active: [6]; [18] 79%

COc1ccc(C/C=N/Nc2ccc([N+](=O)[O-])cc2)cc1OC
active: [16]; [18] 97% | [16]; at 50.0 µM 98.1% | [1]; [18] 98% | [1]; at 50.0 µM 97.3% | [3]; [18] 97% | [3]; at 50.0 µM 97.5% | [5]; [18] 89% | [6]; [18] 97% | [6]; at 50.0 µM 98.2% | [9]; at 100.0 µM 73% | [10]; [18] 98% | [10]; at 50.0 µM 97.8%
inactive: [12]; at 1.2 µM 8% | [12]; at 3.7 µM 12% | [12]; at 11.0 µM 18% | [12]; at 33.0 µM 39% | [12]; at 100.0 µM 42% | [13]; at 1.2 µM 4% | [13]; at 3.7 µM 2% | [13]; at 11.0 µM 5% | [13]; at 33.0 µM -1% | [13]; at 100.0 µM 2% | [14]; at 1.2 µM 15% | [14]; at 3.7 µM 29% | [14]; at 11.0 µM 33% | [14]; at 33.0 µM 35% | [14]; at 100.0 µM 51% | [15]; at 1.2 µM 2% | [15]; at 3.7 µM 12% | [15]; at 11.0 µM 9% | [15]; at 33.0 µM 4% | [15]; at 100.0 µM 23% | [16]; at 1.2 µM 27% | [16]; at 3.7 µM 36% | [16]; [17] 9% | [16]; at 11.0 µM 28% | [16]; at 33.0 µM 56% | [16]; at 100.0 µM 66% | [1]; at 1.2 µM 1% | [1]; at 3.7 µM 3% | [1]; [17] 16% | [1]; at 11.0 µM 4% | [1]; at 33.0 µM 1% | [1]; at 100.0 µM 6% | [2]; at 1.2 µM 3% | [2]; at 3.7 µM 12% | [2]; at 11.0 µM 23% | [2]; at 33.0 µM 25% | [2]; at 100.0 µM 30% | [3]; [17] 9% | [4]; at 1.2 µM 8% | [4]; at 3.7 µM 6% | [4]; at 11.0 µM 12% | [4]; at 33.0 µM 1% | [4]; at 100.0 µM 20% | [5]; [17] -3% | [5]; at 50.0 µM 54.4% | [6]; at 1.2 µM 3% | [6]; at 3.7 µM 2% | [6]; [17] 12% | [6]; at 11.0 µM 8% | [6]; at 33.0 µM 13% | [6]; at 100.0 µM 23% | [8]; at 1.2 µM -1% | [8]; at 3.7 µM 6% | [8]; at 11.0 µM 9% | [8]; at 33.0 µM 11% | [8]; at 100.0 µM 31% | [9]; at 1.2 µM -17% | [9]; at 3.7 µM -24% | [9]; at 11.0 µM -8% | [9]; at 33.0 µM 48% | [10]; [17] 7% | [11]; at 1.2 µM 15% | [11]; at 3.7 µM 43% | [11]; at 11.0 µM 26% | [11]; at 33.0 µM 20% | [11]; at 100.0 µM 56%
